In assay [1] the target is Retinoic acid receptor RXR-alpha (Homo sapiens) (UniProt P19793). Description: TOX21_TR_RXR_BLA_Antagonist_Followup_ratio: Tox21 Thyroid Hormone Receptor beta Retinoid X Receptor alpha (RXRa) Antagonism Beta-lactamase (BLA) Follow-Up Assay, Ratio (AID 2283972). In short, it runs like this: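 RXRa-UAS-bla HEK293T cells in phenol red-free DMEM with 2% charcoal-stripped FBS; compounds at 11 concentrations in triplicate, 16 h at 37C. LiveBLAzer FRET-B/CCF4-AM substrate 2 h at room temperature; read as 460:530 nm ratio versus DMSO.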
Sequence of Retinoic acid receptor RXR-alpha (Homo sapiens) (P19793 whole entry, looked up): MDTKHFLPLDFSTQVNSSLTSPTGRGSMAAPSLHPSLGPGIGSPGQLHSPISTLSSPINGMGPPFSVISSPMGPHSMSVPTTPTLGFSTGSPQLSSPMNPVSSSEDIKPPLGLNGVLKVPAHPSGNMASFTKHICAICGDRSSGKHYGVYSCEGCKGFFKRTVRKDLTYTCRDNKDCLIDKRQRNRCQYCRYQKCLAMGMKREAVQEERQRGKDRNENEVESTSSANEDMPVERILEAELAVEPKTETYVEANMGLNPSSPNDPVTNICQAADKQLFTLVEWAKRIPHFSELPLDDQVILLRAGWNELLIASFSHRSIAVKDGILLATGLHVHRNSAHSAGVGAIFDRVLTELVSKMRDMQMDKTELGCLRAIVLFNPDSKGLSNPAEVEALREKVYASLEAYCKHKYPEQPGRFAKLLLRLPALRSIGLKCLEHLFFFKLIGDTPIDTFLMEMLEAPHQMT

Assay [2] can be described thus: TOX21_TR_RXR_BLA_Antagonist_Followup_viability: Viability Assessment in the Tox21 Thyroid Hormone Receptor beta Retinoid X Receptor alpha (RXRa) Antagonism Beta-lactamase (BLA) Follow-Up Assay (AID 2283979). In short, it runs like this: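 Follow-up compounds (11 concentrations, triplicate) were incubated 16 h at 37C/5% CO2 with HEK293T RXRa-bla cells seeded at 2,500/well in charcoal-stripped-serum medium. ATP content by CellTiter-Glo luminescence gave viability; curves fitted in both directions against DMSO.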

A short description of assay [3]: CCTE_Harrill_HTTr_Viability_DMEM_6hr: (Pilot) CCTE's 6-hour Cell Viability Assessment for the High-Throughput Transcriptomics (HTTr) Platform, in MCF-7 cells cultured in DMEM + 10% fetal bovine serum, Harrill Lab (AID 2283973; active = hit-call score of the fitted dose curve at least 0.9, where 1 is the maximum; inactive = score below 0.9). In short, it runs like this: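 Propidium iodide uptake imaged by high-content analysis after six hours of chemical treatment in an eight-concentration series. Cells: MCF-7 grown in DMEM with 10% fetal bovine serum; DMSO as baseline.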

A short description of assay [4]: CCTE_Harrill_HTTr_Viability_DMEM_12hr: (Pilot) CCTE's 12-hour Cell Viability Assessment for the High-Throughput Transcriptomics (HTTr) Platform, in MCF-7 cells cultured in DMEM + 10% fetal bovine serum, Harrill Lab (AID 2283974; active = hit-call score of the fitted dose curve at least 0.9, where 1 is the maximum; inactive = score below 0.9). The method, boiled down: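 Propidium iodide dye exclusion imaged by high-content microscopy after 12 h chemical exposure (eight concentrations) of MCF-7 cells grown in DMEM plus 10% FBS; values fitted in both directions relative to DMSO.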

A short description of assay [5]: CCTE_Harrill_HTTr_Viability_DMEM_24hr: (Pilot) CCTE's 24-hour Cell Viability Assessment for the High-Throughput Transcriptomics (HTTr) Platform, in MCF-7 cells cultured in DMEM + 10% fetal bovine serum, Harrill Lab (AID 2283975; active = hit-call score of the fitted dose curve at least 0.9, where 1 is the maximum; inactive = score below 0.9). In short, it runs like this:
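Pilot study: propidium iodide dye exclusion, imaged by high content microscopy, after 24 h compound exposure (eight concentrations) in MCF-7 cultured in DMEM + 10% fetal bovine serum; DMSO served as negative control and baseline.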

Assay [6] is described as follows: CCTE_Harrill_HTTr_Viability_PRF_DMEM_6hr: (Pilot) CCTE's 6-hour Cell Viability Assessment for the High-Throughput Transcriptomics (HTTr) Platform, in MCF-7 cells cultured phenol red-free DMEM + 10% charcoal-stripped fetal bovine serum, Harrill Lab (AID 2283976; active = hit-call score of the fitted dose curve at least 0.9, where 1 is the maximum; inactive = score below 0.9). In short, it runs like this:
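Membrane integrity by high-content imaging of propidium iodide uptake, six hours after dosing with eight concentrations. Cells: MCF-7 grown in phenol red-free DMEM plus 10% charcoal-stripped serum; DMSO serves as baseline for bidirectional fits.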

Assay [7] in a line: CCTE_Harrill_HTTr_Viability_PRF_DMEM_12hr: (Pilot) CCTE's 12-hour Cell Viability Assessment for the High-Throughput Transcriptomics (HTTr) Platform, in MCF-7 cells cultured in phenol red-free DMEM + 10% charcoal-stripped fetal bovine serum, Harrill Lab (AID 2283977; active = hit-call score of the fitted dose curve at least 0.9, where 1 is the maximum; inactive = score below 0.9). The method, boiled down: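 Membrane integrity was scored via propidium iodide dye exclusion imaging, fitted in both directions relative to DMSO. Compounds ran as eight-point dilutions for 12 hours on MCF-7 grown in phenol red-free DMEM plus 10% charcoal-stripped serum.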

A short description of assay [8]: CCTE_Harrill_HTTr_Viability_PRF_DMEM_24hr: (Pilot) CCTE's 24-hour Cell Viability Assessment for the High-Throughput Transcriptomics (HTTr) Platform, in MCF-7 cells cultured in phenol red-free DMEM + 10% charcoal-stripped fetal bovine serum, Harrill Lab (AID 2283980; active = hit-call score of the fitted dose curve at least 0.9, where 1 is the maximum; inactive = score below 0.9). In short, it runs like this:
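Propidium iodide exclusion imaged at 24 h after dosing scores viability; cells were MCF-7 grown in phenol red-free DMEM plus 10% charcoal-stripped serum, tested in eight concentrations, fitted in both directions against DMSO.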

A short description of assay [9]: CCTE_Harrill_HTTr_Apoptosis_DMEM_6hr: (Pilot) CCTE's 6-hour Apoptosis Assessment for the High-Throughput Transcriptomics (HTTr) Platform, in MCF-7 cells cultured in DMEM + 10% fetal bovine serum, Harrill Lab (AID 2283981; active = hit-call score of the fitted dose curve at least 0.9, where 1 is the maximum; inactive = score below 0.9). The method, boiled down:
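MCF-7 cells grown in DMEM + 10% FBS were exposed for 6 hours to an eight-point dilution series. CellEvent Caspase 3/7 Green signal was imaged; activity fitted bidirectionally against DMSO.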

The nature of assay [10]: TOX21_TR_RXR_BLA_Agonist_Followup_viability: Viability Assessment in the Tox21 Thyroid Hormone Receptor beta Retinoid X Receptor alpha (RXRa) Agonism Beta-lactamase (BLA) Follow-Up Assay (AID 2283970). From the text: GeneBLAzer RXRa-UAS-bla HEK293T assay (RXRa-bla) (ThermoFisherScientific Catalog No. K1697) was run in qHTS 1536 well format as a secondary assay for specificity of response in the TOX21_TR_GH3_LUC_Agonist assay.TOX21_TR_RXR_BLA_Agonist_Followup_viability is a component of the TOX21_TR_RXR_BLA_Agonist_Followup assay. This component measures cell viability using the CellTiter-Glo Luciferase-coupled ATP quantitation.The assay component endpoint TOX21_TR_RXR_BLA_Agonist_Followup_viability was analyzed with bidirectional fitting relation to DMSO as the negative control and baseline of activity. Using a type of viability reporter, loss-of-signal activity can be used to understand changes in viability. […]
Cell Media Required: Growth (90% DMEM/F-12, 10% Fetal Bovine Calf Serum, 100U/ml Penicillin, 100 ug/ml Streptomycin), Assay (10ng/mL sodium selenite, 10 ug/mL humanapo-transferrin, 10 uM ethanolamine, 10 ug/mL insulin, 500 ug/mL bovine serum albumin (BSA))Assay Protocol: RXRa-bla cells were seeded at 2,500/well in 6 uL of the assay medium containing phenol red-free DMEM with 2% charcoal-stripped FBS in 1,536-well black-wall/clear-bottom plates (Greiner Bio-One North America) usinga Multidrop Combi dispenser. […] After 2-h incubation at room temperature, the fluorescence intensity was measured using an Envision plate reader (Perkin Elmer). Data were expressed as the ratio of 460:530 nm.

Results filed as inconclusive are left out. Active and inactive are the calls of the source. Rule for the calls, unless noted: active = hit-call score of the fitted dose curve at least 0.9, where 1 is the maximum; inconclusive = response in the unintended direction; inactive = score below 0.9.

In the case of `COc1ccccc1NC(=O)c1cc2ccccc2cc1O`, the values for the half-maximal activity concentration (AC50) in assay [1] and in assay [2] were 22 µM (active) and 24.1 µM (active), respectively.
For `Clc1ccc(Nc2nnc(Cc3ccncc3)c3ccccc23)cc1`, the outcome in assay [1] was inactive.
For the compound `CCCCc1oc2ccccc2c1C(=O)c1cc(I)c(OCCN(CC)CC)c(I)c1`, the outcome in assay [3], in assay [6] and in [9] was inactive. Besides, the AC50 was 46.3 µM (active) in [4], 73.9 µM (active) in assay [5], 39.5 µM (active) in assay [7] and 70.4 µM (active) in assay [8].
Take `O=c1cc(-c2ccccc2)oc2ccc3ccccc3c12`: the result in [2] was inactive.
For `Nc1ccn([C@@H]2O[C@H](CO)[C@@H](O)C2O)c(=O)n1` (stereo partly drawn), the outcome in assay [1] and in assay [2] was inactive.
For the compound `C=C(c1ccc(C(=O)O)cc1)c1cc2c(cc1C)C(C)(C)CCC2(C)C`, the outcome in assay [10] was inactive.
Turning to `CC(C)c1c(C(=O)Nc2ccccc2)c(-c2ccccc2)c(-c2ccc(F)cc2)n1CC[C@@H](O)C[C@@H](O)CC(=O)O`, the result in [1] and in assay [2] was inactive.
Take `Nc1cc(Cl)c(-c2cc(Cl)c(N)cc2Cl)cc1Cl`: the AC50 in assay [1] was 24.6 µM (active); in [2], 28 µM (active).

What is called AC50 is the concentration at which the activity in the assay is half-maximal.

The record behind these values is PubChem BioAssay (EPA / NIEHS).
